# The full list was thinned out, with the strongest signals kept by preference.
# B1: F17-L (Escherichia coli) (protein)
# chain: GPDDYVPSQIAVNTSTLPGVVIGPADAHTYPRVIGELAGTSNQYVFNGGAIALMRGKFTPALPKIGSITYTFHQGNSRDSSDFDIYDIGVSGLGIIIGMAGYWPATPLVPINSSGIYIDPVGANTNPNTYNGATASFGARLFVAFVATGRLPNGYITIPTRQLGTILLEAKRTSLNNKGLTAPVMLNGGRIQVQSQTHHHHHH
# Legend:
# Test in all cases: glycan array binding signal (z-score within array); higher = stronger binding
# Conditions in all cases: glycan notation: IUPAC condensed, linker removed
# [1] = molecular target: Fuc(a1-2)Gal(b1-3)GalNAc(b1-3)Gal
# Method in brief: (§1)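 The binding signal is a Z-score computed within each array and averaged over linkers. Arrays of the same protein sequence at different concentrations or buffers were also averaged together. Data originate from 3228 arrays in the Consortium for Functional Glycomics database, kept only where the protein sequence was available.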
# [2] = molecular target: Fuc(a1-2)Gal(b1-3)GlcNAc(b1-3)Gal(b1-4)Glc
# Method in brief: as §1
# [3] = molecular target: Fuc(a1-2)Gal(b1-4)[Fuc(a1-3)]GlcNAc(b1-3)[Neu5Ac(a2-6)Gal(b1-4)GlcNAc(b1-6)]Gal(b1-4)Glc
# Method in brief: as §1
# [4] = molecular target: Fuc(a1-2)[Gal(a1-3)]Gal(b1-4)GlcNAc(b1-2)Man
# Method in brief: as §1
# [5] = molecular target: Fuc(a1-2)[GalNAc(a1-3)]Gal(b1-3)GalNAc(b1-3)Gal(a1-4)Gal(b1-4)Glc
# Method in brief: as §1
# [6] = molecular target: Fuc(a1-2)[GalNAc(a1-3)]Gal(b1-3)GlcNAc(b1-2)Man(a1-3)[Fuc(a1-2)[GalNAc(a1-3)]Gal(b1-3)GlcNAc(b1-2)Man(a1-6)]Man(b1-4)GlcNAc(b1-4)GlcNAc
# Method in brief: as §1
# [7] = molecular target: Fuc(a1-3)[Gal(b1-4)]GlcNAc(b1-2)Man(a1-3)[Fuc(a1-3)[Gal(b1-4)]GlcNAc(b1-2)Man(a1-6)]Man(b1-4)GlcNAc(b1-4)GlcNAc
# Method in brief: as §1
# [8] = molecular target: Gal(a1-3)Gal(b1-3)GlcNAc(b1-3)GalNAc
# Method in brief: as §1
# [9] = molecular target: Gal(a1-3)Gal(b1-3)[Fuc(a1-4)]GlcNAc(b1-2)Man(a1-3)[Gal(a1-3)Gal(b1-3)[Fuc(a1-4)]GlcNAc(b1-2)Man(a1-6)]Man(b1-4)GlcNAc(b1-4)GlcNAc
# Method in brief: as §1
# Gal(a1-3)GalNAc = molecular target: Gal(a1-3)GalNAc
# Method in brief: as §1
# Gal(a1-4)Gal(b1-4)GlcNAc = molecular target: Gal(a1-4)Gal(b1-4)GlcNAc
# Method in brief: as §1
# [10] = molecular target: Gal(a1-4)Gal(b1-4)GlcNAc(b1-2)Man(a1-3)[Gal(a1-4)Gal(b1-4)GlcNAc(b1-2)Man(a1-6)]Man(b1-4)GlcNAc(b1-4)GlcNAc
# Method in brief: as §1
# [11] = molecular target: Gal(a1-4)Gal(b1-4)GlcNAc(b1-3)Gal(b1-4)Glc
# Method in brief: as §1
# Gal(b1-2)Gal = molecular target: Gal(b1-2)Gal
# Method in brief: as §1
# [12] = molecular target: Gal(b1-3)GlcNAc(b1-3)Gal(b1-4)Glc
# Method in brief: as §1
# [13] = molecular target: Gal(b1-3)[Fuc(a1-4)]GlcNAc(b1-2)Man(a1-3)[Gal(b1-3)[Fuc(a1-4)]GlcNAc(b1-2)Man(a1-6)]Man(b1-4)GlcNAc(b1-4)[Fuc(a1-6)]GlcNAc
# Method in brief: as §1
# Gal(b1-4)Glc = molecular target: Gal(b1-4)Glc
# Method in brief: as §1
# [14] = molecular target: Gal(b1-4)GlcNAc(b1-2)[Gal(b1-4)GlcNAc(b1-4)]Man(a1-3)[Gal(b1-4)GlcNAc(b1-2)Man(a1-6)]Man(b1-4)GlcNAc(b1-4)GlcNAc
# Method in brief: as §1
# [15] = molecular target: Gal(b1-4)GlcNAc(b1-3)Gal(b1-4)Glc
# Method in brief: as §1
# [16] = molecular target: Gal(b1-4)GlcNAc(b1-3)Gal(b1-4)GlcNAc(b1-3)Gal(b1-4)GlcNAc(b1-2)Man(a1-3)[Gal(b1-4)GlcNAc(b1-3)Gal(b1-4)GlcNAc(b1-3)Gal(b1-4)GlcNAc(b1-2)Man(a1-6)]Man(b1-4)GlcNAc(b1-4)[Fuc(a1-6)]GlcNAc
# Method in brief: as §1
# [17] = molecular target: Gal(b1-4)GlcNAc(b1-3)GalNAc
# Method in brief: as §1
# [18] = molecular target: Gal(b1-4)GlcNAc(b1-6)Gal(b1-4)GlcNAc
# Method in brief: as §1
# Gal(b1-6)Gal = molecular target: Gal(b1-6)Gal
# Method in brief: as §1
# Gal4S(b1-4)GlcNAc = molecular target: Gal4S(b1-4)GlcNAc
# Method in brief: as §1
# GalNAc(b1-3)GalNAc = molecular target: GalNAc(b1-3)GalNAc
# Method in brief: as §1
# GlcA(b1-3)GlcNAc = molecular target: GlcA(b1-3)GlcNAc
# Method in brief: as §1
# [19] = molecular target: GlcNAc(a1-4)Gal(b1-4)GlcNAc(b1-3)Gal(b1-4)[Fuc(a1-3)]GlcNAc(b1-3)Gal(b1-4)[Fuc(a1-3)]GlcNAc
# Method in brief: as §1
# [20] = molecular target: GlcNAc(b1-3)Gal(b1-4)GlcNAc(b1-3)Gal(b1-4)GlcNAc(b1-2)Man(a1-3)[GlcNAc(b1-3)Gal(b1-4)GlcNAc(b1-3)Gal(b1-4)GlcNAc(b1-2)Man(a1-6)]Man(b1-4)GlcNAc(b1-4)GlcNAc
# Method in brief: as §1
# [21] = molecular target: GlcNAc(b1-3)Gal(b1-4)GlcNAc(b1-3)Gal(b1-4)GlcNAc(b1-3)Gal(b1-4)GlcNAc(b1-3)Gal(b1-4)GlcNAc(b1-2)[GlcNAc(b1-3)Gal(b1-4)GlcNAc(b1-3)Gal(b1-4)GlcNAc(b1-3)Gal(b1-4)GlcNAc(b1-3)Gal(b1-4)GlcNAc(b1-6)]Man(a1-6)[GlcNAc(b1-3)Gal(b1-4)GlcNAc(b1-3)Gal(b1-4)GlcNAc(b1-3)Gal(b1-4)GlcNAc(b1-3)Gal(b1-4)GlcNAc(b1-2)Man(a1-3)]Man(b1-4)GlcNAc(b1-4)[Fuc(a1-6)]GlcNAc
# Method in brief: as §1
# [22] = molecular target: GlcNAc(b1-3)[GlcNAc(b1-6)]Gal(b1-4)GlcNAc
# Method in brief: as §1
binder,measurement,setting,value
B1,glycan array binding signal (z-score),[1],-0.136
same,glycan array binding signal (z-score),[2],1.54
same,glycan array binding signal (z-score),[3],-0.136
same,glycan array binding signal (z-score),[4],0.196
same,glycan array binding signal (z-score),[5],0.104
same,glycan array binding signal (z-score),[6],-0.078
same,glycan array binding signal (z-score),[7],-0.072
same,glycan array binding signal (z-score),[8],-0.023
same,glycan array binding signal (z-score),[9],0.699
same,glycan array binding signal (z-score),Gal(a1-3)GalNAc,-0.118
same,glycan array binding signal (z-score),Gal(a1-4)Gal(b1-4)GlcNAc,1.8
same,glycan array binding signal (z-score),[10],22.9
same,glycan array binding signal (z-score),[11],2.92
same,glycan array binding signal (z-score),Gal(b1-2)Gal,-0.01
same,glycan array binding signal (z-score),[12],1.3
same,glycan array binding signal (z-score),[13],0.915
same,glycan array binding signal (z-score),Gal(b1-4)Glc,-0.096
same,glycan array binding signal (z-score),[14],-0.169
same,glycan array binding signal (z-score),[15],1.67
same,glycan array binding signal (z-score),[16],0.05
same,glycan array binding signal (z-score),[17],-0.12
same,glycan array binding signal (z-score),[18],-0.156
same,glycan array binding signal (z-score),Gal(b1-6)Gal,-0.146
same,glycan array binding signal (z-score),Gal4S(b1-4)GlcNAc,-0.113
same,glycan array binding signal (z-score),GalNAc(b1-3)GalNAc,-0.19
same,glycan array binding signal (z-score),GlcA(b1-3)GlcNAc,1
same,glycan array binding signal (z-score),[19],-0.101
same,glycan array binding signal (z-score),[20],0.024
same,glycan array binding signal (z-score),[21],0.006
same,glycan array binding signal (z-score),[22],-0.228

# Reference: the supplement of paper PMC8728848
